Data published in PubChem BioAssay.
Where “and” joins values, the source holds several entries; their conditions need not be identical. Identical values can stand only once. Calls of active or inactive are those of the source. Rule as the data show it: active = inhibition above about 44%; inactive = the rest.

molecular target: Steroidogenic factor 1 (Homo sapiens) (UniProt Q13285); experiment: SF1 (NR5A1) inverse agonists, counter-screen for LRH-1 inverse agonist project, cell-based, luminescence, high throughput (AID 651614); conditions: cell-based SF1 luciferase reporter, at 3.6 µM, hits give high values;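 also: cells cotransfected with StAR promoter reporter and SF1 expression vector; 0% = vehicle on cells with receptor and 100% = vehicle on cells lacking receptor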
Sequence (Q13285 whole entry, looked up): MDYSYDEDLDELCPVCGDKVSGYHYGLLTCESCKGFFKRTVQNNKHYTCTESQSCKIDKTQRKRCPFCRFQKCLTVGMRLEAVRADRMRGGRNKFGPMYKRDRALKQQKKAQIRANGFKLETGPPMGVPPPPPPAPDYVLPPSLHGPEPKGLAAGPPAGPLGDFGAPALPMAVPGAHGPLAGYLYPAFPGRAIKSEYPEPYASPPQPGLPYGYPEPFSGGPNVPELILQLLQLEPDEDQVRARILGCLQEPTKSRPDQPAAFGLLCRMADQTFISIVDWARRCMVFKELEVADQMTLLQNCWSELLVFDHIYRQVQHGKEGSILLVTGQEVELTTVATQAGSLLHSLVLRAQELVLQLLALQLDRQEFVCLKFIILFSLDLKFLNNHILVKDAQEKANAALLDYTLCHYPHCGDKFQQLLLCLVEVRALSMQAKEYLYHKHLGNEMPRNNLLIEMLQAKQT

Question: For COc1ccc(NC(=O)Cn2c(C)cc(=O)c3ccccc32)cc1, which inhibition is on record?
Answer: 53.2% (active)

Question: CCN(CC)S(=O)(=O)c1ccc(N2CCOCC2)c(NC(=O)c2[nH]c(C)c(C(C)=O)c2C)c1 was tested. Which inhibition did it give?
Answer: 25.8% (inactive)

Question: For COc1ccc2c(c1)/C(=C/c1cc(OC)c(OC)c(OC)c1)C(=O)N2, which inhibition is on record?
Answer: 48.2% (active)

Question: With C[n+]1c2cc(N)ccc2cc2ccc(N)cc21 as the compound, how does the inhibition read?
Answer: 79.5% (active) and 66.7% (active)

Question: With CC(Cl)C(=O)Nc1ncc(C(F)(F)F)cc1Cl (stereo not given) as the compound, how does the inhibition read?
Answer: 51.3% (active)

Question: With COc1c(/C=N/NC(N)=S)c(C)nn1-c1ccccc1 as the compound, how does the inhibition read?
Answer: 27.9% (inactive)

Question: For CC(C)N1CCc2c(sc(NC(=O)c3ccc([N+](=O)[O-])o3)c2C(N)=O)C1, which inhibition is on record?
Answer: 56.4% (active)

Question: C=CCOc1ccccc1CN(C(=O)CCl)c1ccc2c(c1)OCO2 was tested. Which inhibition did it give?
Answer: 53.5% (active)

Question: For Cc1no[n+]([O-])c1COc1ccc(/C=N/n2nnnc2N)cc1, which inhibition is on record?
Answer: 48.4% (active)

Question: O=C(NCc1ccc2c(c1)OCO2)c1cc([N+](=O)[O-])ccc1N1CCCCC1 was tested. Which inhibition did it give?
Answer: 47.6% (active)

Question: Which inhibition does the source give for CCc1cc(=O)oc2c(C)c(OCC(=O)NCCN3CCOCC3)ccc12 here?
Answer: 30.7% (inactive)

Question: Which inhibition does the source give for CO/N=C\C(=N\Nc1ccc(OC)cc1)C(=O)c1ccccc1 here?
Answer: 36.8% (inactive)

Question: Which inhibition does the source give for Cc1cccc(NC(=O)COC(=O)Cc2cccs2)c1C here?
Answer: 46.9% (active)

Question: CC(=O)Nc1cc(-c2ccc(F)cc2)cn2c(-c3ccc(S(C)(=O)=O)cc3)cnc12 was tested. Which inhibition did it give?
Answer: 48.7% (active)

Question: How did the inhibition turn out when CC(=O)N1CCN(c2ccc(NC(=O)c3cccc([N+](=O)[O-])c3)cc2)CC1 was run?
Answer: 49.6% (active)
